The full list was thinned out, with hits kept by preference.
Shiga inhibitor: blocks Shiga toxin action in Vero cells | Vero cells, Shiga toxin protein synthesis inhibition reporter | 290,000 compounds, 9.2% hits | inhibition, % at 38.7 µM | AID 2315; in the data active = inhibition mostly above about 28%, no sharp cut-off; inactive = mostly below about 43%
LmPK inhibitor: inhibitors of Leishmania mexicana pyruvate kinase; Q27686; purified LmPK, Kinase-Glo ATP luminescence, 1 h; Potency, µM (highest dose often 57.5 µM), usual class: inhibitors; 290,000 compounds, 0.37% hits; AID 1721
Target sequence (Q27686 whole entry, looked up): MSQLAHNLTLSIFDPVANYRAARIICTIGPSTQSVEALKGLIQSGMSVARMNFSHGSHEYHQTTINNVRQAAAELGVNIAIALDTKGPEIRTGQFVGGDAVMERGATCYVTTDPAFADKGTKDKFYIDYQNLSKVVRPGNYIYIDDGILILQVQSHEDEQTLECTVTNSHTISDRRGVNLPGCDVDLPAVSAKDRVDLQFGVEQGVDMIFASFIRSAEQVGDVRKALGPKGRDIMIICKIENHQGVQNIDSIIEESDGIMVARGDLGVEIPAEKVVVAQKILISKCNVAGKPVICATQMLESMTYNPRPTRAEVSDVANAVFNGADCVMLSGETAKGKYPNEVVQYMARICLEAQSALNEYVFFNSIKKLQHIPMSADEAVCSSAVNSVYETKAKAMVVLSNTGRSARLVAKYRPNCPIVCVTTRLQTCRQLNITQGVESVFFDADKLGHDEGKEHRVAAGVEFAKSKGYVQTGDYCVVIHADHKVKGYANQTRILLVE
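Purified LmPK (0.1 nM) with 0.5 mM PEP and 0.1 mM ADP in imidazole buffer pH 7.2 with MgCl2/KCl, 1 h at room temperature. ATP formed was read by luciferase luminescence and normalized to no-enzyme and uninhibited controls.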
RE007 growth inh: less growth of the S. pombe RE007 Vpr strain; S. pombe RE007 Vpr strain, BacTiter-Glo ATP luminescence, 24 h; 360,000 compounds, 0.21% hits; Potency, µM (doses to about 92.2 µM), hits mostly inhibitors; active = well fitted falling curve with a large enough effect; inconclusive = small, poorly fitted or top-dose-only effect; inactive = no such curve, though single readings can be large or run the other way; also: nearly all actives have a fitted effect of over 50% in size
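Fission yeast RE007 carrying one integrated HIV-1 vpr copy, seeded at OD 0.01 in PMG+AL medium with 23 nL pinned compound. Grown 24 h at 30 degrees; viability read by BacTiter-Glo luminescence after 5 min.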
Tb PYK inh: blocks Trypanosoma brucei pyruvate kinase; AID 624173; TbPYK enzyme, Kinase-Glo Plus ATP luminescence, 45 min; 410,000 compounds, 0.12% hits; Potency, µM (top dose mostly 76.8 µM), actives largely listed as inhibitors; Q57TT1; also: nearly all actives have a fitted effect of over 50% in size
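Quantitative HTS: titrated library compounds versus trypanosomal pyruvate kinase in TEA buffer (pH 7.2) containing KCl, MgCl2, BSA and Tween-20. Reactions were initiated with ADP, 130 uM final. Kinase-Glo Plus luminescence was read after 45 min at RT.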
CHX counter: affects cycloheximide protein synthesis inhibition readout, counter-screen | AID 2314 | cell reporter, cycloheximide protein synthesis inhibition counterscreen | 300,000 compounds, 12% hits | max response, %; in the data active = max response mostly above about 13%, no sharp cut-off; inactive = mostly below about 14%; also: read at 38.3 µM for the half of the compounds with a filed dose
FBPA Giardia inh: blocks Giardia fructose-bisphosphate aldolase activity; 290,000 compounds, 0.71% hits; Potency, µM (series often up to 59.6 µM), most hits filed as inhibitors; purified Giardia FBPA; also: nearly all actives have a fitted effect of over 55% in size
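Giardia FBPA (40 nM reagent) was preincubated 10 min at RT with compound (up to 57.5 uM final), then substrate plus GAPDH/TPI/NAD/arsenate coupling system with diaphorase/resazurin was added; resorufin fluorescence (525/598 nm) was read after 20 min.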
Large screens that a line does not name were inactive. Unless noted, calls follow the shape of the dose curve; as a rule, active = well fitted curve in the direction sought with a large enough effect; inconclusive = small, poorly fitted or top-dose-only effect, or another doubt; inactive = no such curve, though single readings can be large; an effect the other way counts as inactive or inconclusive.

CCOc1cc(C2NN=C(c3ccccc3)S2)ccc1OCc1ccc(F)cc1 (configuration not stated)	Shiga inhibitor 112.2, CHX counter 43.0
COC(=O)c1ccc(CSc2nc3ccccc3s2)o1	Shiga inhibitor 48, CHX counter 56
C[C@@H](O)[C@@H]1C(=O)N2C(C(=O)O)=C([C@H]3CCCO3)S[C@H]12	none (no result: Shiga inhibitor, LmPK inhibitor, RE007 growth inh, CHX counter, FBPA Giardia inh)
CN(C)c1ccc(CNC(=O)c2cnc3sc(N4CCOCC4)nn3c2=O)cc1	none (no result: Shiga inhibitor, LmPK inhibitor, RE007 growth inh, CHX counter, FBPA Giardia inh)
CCOCCCn1c(SCC(=O)Nc2ccccc2CC)nc2ccccc2c1=O	none (no result: Shiga inhibitor, LmPK inhibitor, RE007 growth inh, CHX counter, FBPA Giardia inh)
COCCSc1ncnc2c1oc1nc3c(cc12)COC(C)(C)C3	CHX counter 23
Cc1cccc(Nc2ncc3c(n2)CC(C)CC3=O)c1 (configuration not stated)	Shiga inhibitor 112, CHX counter 33
CCc1c(O)nc(SCC(=O)Nc2nc3ccccc3s2)n(-c2ccccc2)c1=O	none
CC(C)CC(=O)NC(=S)Nc1sc2c(c1C(N)=O)CCC2	none
Cc1csc2nc(COC(=O)c3cccc(NC(=O)COc4ccccc4Cl)c3)cc(=O)n12	none (no result: Shiga inhibitor, LmPK inhibitor, RE007 growth inh, CHX counter, FBPA Giardia inh)
Cc1cc(=O)[nH]c(SCc2cccc3ccccc23)n1	none
O=C(CSc1n[nH]c(-c2ccccc2Cl)n1)N1CCN(c2ccccc2)CC1	none (no result: Shiga inhibitor, LmPK inhibitor, RE007 growth inh, CHX counter, FBPA Giardia inh)
Cc1cc(C)c2c(CC(=O)NC3CCS(=O)(=O)C3)coc2c1 (configuration not stated)	none
COc1ccc(C(=O)c2ccccc2)c(O)c1	Shiga inhibitor active, CHX counter 26
COc1ccc(/C(C)=N/NC(=O)c2nc(C)cc(C)n2)cc1	Shiga inhibitor 50, CHX counter 32
C=C1SC(=Nc2ccccc2Cl)N(C(=O)c2sc3ccccc3c2Cl)C12CCCCC2	CHX counter 25.2 (no result: RE007 growth inh, Tb PYK inh)
N/C(=N\OC(=O)CC1CCCCC1)c1ccc(Cl)cc1	Shiga inhibitor 73, CHX counter 30 (no result: FBPA Giardia inh)
O=C(COCc1cc(-c2ccc3c(c2)OCO3)on1)N1CCCCC1	Shiga inhibitor 76, CHX counter 68 (no result: FBPA Giardia inh)
CC1=C(C(=O)Nc2ccccn2)C(c2ccc(Br)cc2)NC(=S)N1 (configuration not stated)	Shiga inhibitor 50, CHX counter 37
O=S(=O)(NCCc1ccc2c(c1)OCCO2)c1cccs1	CHX counter 19
Cc1ccc(Nc2nnc(SCC(=O)NCC3CCCO3)s2)cc1C (configuration not stated)	none (no result: Shiga inhibitor, LmPK inhibitor, CHX counter, FBPA Giardia inh)
CC1CCN(C(=O)c2ccc(CS(=O)(=O)Cc3ccccc3)cc2)CC1	none
CC1(C)CC(=O)C=C(NNC(=O)c2ccccc2)C1	Shiga inhibitor active, CHX counter 24
O=C(NC1=NCCS1)C1Cc2ccccc2CN1C(=O)c1ccccc1 (configuration not stated)	Shiga inhibitor 84, RE007 growth inh inconclusive, CHX counter 28
COc1cccc(C(c2sc3nc(-c4ccco4)nn3c2O)N2CCN(C)CC2)c1 (configuration not stated)	none (no result: Shiga inhibitor, LmPK inhibitor, RE007 growth inh, CHX counter, FBPA Giardia inh)
CNC(=S)NNC(=O)c1ccc2c(c1)OCO2	Shiga inhibitor 52
CC1CCc2c(sc(NC(=O)Cn3nnc(-c4ccc(C(F)(F)F)cc4)n3)c2C#N)C1 (configuration not stated)	none (no result: Shiga inhibitor, LmPK inhibitor, RE007 growth inh, CHX counter, FBPA Giardia inh)
OC1(C(F)(F)F)CC(c2ccc3ccccc3c2)=NO1 (configuration not stated)	Shiga inhibitor 48, CHX counter 38
Cc1cc(NC(=O)CSc2ccc(-c3nc4cc(C)c(C)cc4[nH]3)cn2)no1	Shiga inhibitor 60, CHX counter 38
Cc1ccccc1CN1C(=O)c2ccccc2S(=O)c2ccc(C(=O)NCc3ccco3)cc21 (configuration not stated)	none (no result: Shiga inhibitor, LmPK inhibitor, RE007 growth inh, CHX counter, FBPA Giardia inh)
CC(=O)c1ccc(OCc2cc(C(=O)N3CCN(C4CCCC4)C(=O)C3)no2)cc1	none (no result: Shiga inhibitor, LmPK inhibitor, CHX counter, FBPA Giardia inh)
COc1ccc(NC(=S)NC(=O)/C=C/c2ccc(F)cc2)cc1	none
COc1cc(-c2ccc(N=Nc3ccc4c(S(=O)(=O)O)cc(S(=O)(=O)O)c(N)c4c3O)c(OC)c2)ccc1N=Nc1ccc2c(S(=O)(=O)O)cc(S(=O)(=O)O)c(N)c2c1O	FBPA Giardia inh 14µM (no result: Shiga inhibitor, LmPK inhibitor, RE007 growth inh, Tb PYK inh, CHX counter)
COc1ccc(Cl)cc1C(=O)Nn1cnc2ccccc2c1=O	none
Cc1ccsc1/C=N/NC(=S)NCc1ccccc1	none
Cc1cc(=O)oc2cc(NC(=S)NNC(=O)c3c(Cl)cnn3C)ccc12	Shiga inhibitor 48 (no result: FBPA Giardia inh)
CC1Sc2ccc(C(=O)O)cc2NC1=O (configuration not stated)	none
O=C1CN(/N=C\c2ccc([N+](=O)[O-])o2)C(=O)N1	none (no result: Shiga inhibitor, LmPK inhibitor, RE007 growth inh, Tb PYK inh, CHX counter)
O=c1[nH]c2ccccc2c(O)c1O	Tb PYK inh inconclusive, FBPA Giardia inh 4µM
C/C(CC(=O)NC1CCCC1)=N\NC(=O)Cc1cccs1	CHX counter 15.5
C=C1C(=O)O[C@@H]2[C@H]1[C@@H](OC(=O)/C(C)=C/C)C/C(C)=C\C(=O)/C=C(\C)[C@@H]2O	Shiga inhibitor 51, CHX counter 29
S=c1[nH]nc(C2CCCCC2)n1/N=C/c1ccccc1Br	Tb PYK inh inconclusive
CCOC(=O)C1(C)CCCN(C(=O)c2ccc(OC(F)F)cc2)C1 (configuration not stated)	none (no result: Shiga inhibitor, LmPK inhibitor, CHX counter, FBPA Giardia inh)
COc1ccc(C(=O)OCCCN(C)C)cc1OC	CHX counter 45
Cc1nc(N)sc1-c1csc(Nc2ccccc2)n1	Shiga inhibitor 52, CHX counter 25
CCN(CC)S(=O)(=O)c1ccc(N2CCc3ccccc3C2)nc1	CHX counter 37
Cc1ccc2c(c1)c(=O)c(S(=O)(=O)c1ccc(C)c(C)c1)cn2CC(=O)Nc1ccccc1	none (no result: Shiga inhibitor, LmPK inhibitor, RE007 growth inh, CHX counter, FBPA Giardia inh)
Cc1ccc(-c2nn(-c3ccc(F)cc3F)c3c2cnc2c(F)cccc23)cc1	none (no result: Shiga inhibitor, LmPK inhibitor, RE007 growth inh, CHX counter, FBPA Giardia inh)
COc1ccc(CN(C(=O)c2cc3ccccc3oc2=O)C2CCCCC2)cc1OC	Shiga inhibitor 65, CHX counter 48
CCOc1cc(/C=N/O)ccc1OCC(=O)Nc1cccc(C)c1	Shiga inhibitor 41, CHX counter 31
O=C(N/N=C\c1ccc[nH]1)c1cncc(Br)c1	none
CCSc1nnc(-c2cccs2)o1	CHX counter 28
NC(Cc1ccccc1)c1nc(-c2ccccc2)no1 (configuration not stated)	Shiga inhibitor 38, CHX counter 30
COc1ccc(CNC(=O)c2cc3c(=O)oc4ccc(C)cc4c3s2)c(OC)c1	none (no result: Shiga inhibitor, LmPK inhibitor, RE007 growth inh, CHX counter, FBPA Giardia inh)
COc1cccc(C2C=C(Nc3ccccc3)C(=O)N2c2ccccc2)c1 (configuration not stated)	Shiga inhibitor 18.9, CHX counter 27.1
Cc1cc(NC(=O)CCC2CCCC2)no1	CHX counter 27.6
COc1cc(C=O)ccc1OCCSc1ccc(Cl)cc1	Shiga inhibitor 70, CHX counter 22
Cc1cc(C)nc(/N=C(\N)Nc2ccc(C(C)C)cc2)n1	CHX counter 14
CCOc1ccc(NC(=O)c2ccc3snnc3c2)cc1	Shiga inhibitor 42.8
O/N=C/c1cc(Br)ccc1OCc1cccc(F)c1	RE007 growth inh inconclusive, CHX counter 26
Cc1ccc(NC(=O)Cn2cc(C(=O)C3CC3)c3ccccc32)c(C)c1	Shiga inhibitor 36, CHX counter 33
C/C(=N\NC(=O)c1ccco1)c1cc(Cl)sc1Cl	Shiga inhibitor 71, CHX counter 25 (no result: FBPA Giardia inh)

Bioassay records: PubChem BioAssay, National Center for Advancing Translational Sciences (NCATS)
